Shown are actives, neighbours in structure and some others; about 1.1% of the full set was active somewhere.
HTR5A ag: HTR5A agonists in luminescence cell assay, primary screen, counter-screen for OPRM1-OPRD1 heterodimer agonist project, full-deck HTS; 5-hydroxytryptamine receptor 5A (Homo sapiens), P47898; cell-based; activation, % at 9.3 µM; 340,000 tested, 0.61% active; AID 504692, 2011; in the data active = activation mostly above about 9.5%, no sharp cut-off; inactive = mostly below about 7.6%;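 note: 0% = cells with vehicle only and 100% = reference agonist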
Target sequence (P47898 whole entry, looked up): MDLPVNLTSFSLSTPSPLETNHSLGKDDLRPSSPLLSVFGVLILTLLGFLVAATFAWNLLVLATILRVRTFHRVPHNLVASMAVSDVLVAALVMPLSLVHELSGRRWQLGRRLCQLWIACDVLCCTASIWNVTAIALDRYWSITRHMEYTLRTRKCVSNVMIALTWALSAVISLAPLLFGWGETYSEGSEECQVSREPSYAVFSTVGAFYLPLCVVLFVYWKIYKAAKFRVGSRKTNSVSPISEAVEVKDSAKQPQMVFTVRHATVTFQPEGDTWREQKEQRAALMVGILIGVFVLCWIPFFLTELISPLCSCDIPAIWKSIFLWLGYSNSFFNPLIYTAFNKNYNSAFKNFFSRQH
OPRM1-OPRD1 inv: inverse agonists of MOR-DOR heterodimerization, primary screen, cell-based, luminescence; cell-based MOR-DOR heterodimer luminescence, inverse agonism; 340,000 tested, 0.21% active; inhibition, % at 9.3 µM; Mu-type opioid receptor (Homo sapiens) + Delta-type opioid receptor (Homo sapiens), …; in the data active = inhibition above about 22%, passing the limit was not always enough;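 note: 0% = cells with DMSO and 100% = wells without cells with DMSO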
MOR-DOR ag: agonists of OPRM1-OPRD1 heterodimerization, primary screen, cell-based, luminescence. 340,000 tested, 0.3% active. activation, % at 9.3 µM. cells. AID 504326, 2011; in the data active = activation above about 18%;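 note: 0% = vehicle-treated cells and 100% = reference agonist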
HTR5A inv ctr: HTR5A inverse agonists in luminescence cell assay, primary screen, counter-screen for OPRM1-OPRD1 heterodimer inverse agonist project, full-deck HTS | inhibition, % at 9.3 µM | HTR5A cell line, inverse agonism | 5-hydroxytryptamine receptor 5A (Homo sapiens), P47898 | AID 504634, 2011 | 340,000 tested, 0.083% active; in the data active = inhibition mostly above about 23%, no sharp cut-off; inactive = mostly below about 18%;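 note: 0% = cells with DMSO and 100% = no-cell wells with DMSO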
MOR-DOR inv conf: inverse agonists of MOR-DOR heterodimerization, confirmation, cell-based, luminescence | 580 tested, 20% active | AID 504900, 2011 | cells expressing OPRM1/OPRD1 heterodimer | inhibition, % at 9.3 µM | shares compounds with OPRM1-OPRD1 inv; in the data active = inhibition above about 32%;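 note: 0% = cells with DMSO and 100% = wells lacking cells with DMSO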
HTR5A inv count: HTR5A inverse agonists, counter-screen for OPRM1-OPRD1 inverse agonist project, cell-based, luminescence; shares compounds with OPRM1-OPRD1 inv; HTR5A-expressing cells, inverse agonism; inhibition, % at 9.3 µM; 580 tested, under 10 active; AID 504914, 2011; call rule not given here;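 note: 0% = cells with DMSO and 100% = no-cell wells with DMSO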
Active calls of the source: *; i = inactive; · = no result given.

SMILES	HTR5A ag	OPRM1-OPRD1 inv	MOR-DOR ag	HTR5A inv ctr	MOR-DOR inv conf	HTR5A inv count
CC12CC3CC(C1)CC(C(=O)NNC(=O)c1ccncc1)(C3)C2	-2.8	11.0	-2.1	11.5	·	·
CC(C)(C)C(=O)NC(=S)NNC(=O)c1ccc(Cl)cc1Cl	-4.5	38.5*	-7.7	13.2	15.5	16.9
COc1cc(/C=N/NC(=O)C(C)Nc2n[nH]c(=O)[nH]c2=O)cc(OC)c1O (stereo not drawn)	-1.8	9.9	-1.9	-21.9	·	·
NS(=O)(=O)c1ccc(N=C2C(=O)Nc3ccccc32)cc1	-2.5	64.4*	-11.6	6.5	27.0	-6.7
CCCC(c1nnnn1Cc1cccs1)N1CCN(C)CC1 (stereo not drawn)	0.6	9.2	-1.8	-1.6	·	·
Cc1ccccc1NC(=O)CCC(=O)OCC(=O)c1cccc([N+](=O)[O-])c1	-9.8	59.7*	-13.1	33.1	i	3.8
COc1ccc(NC(=O)COc2coc(CN3c4ccccc4CC3C)cc2=O)cc1 (stereo not drawn)	4.4	-0.6	0.1	-13.3	·	·
COc1ccc(N=C2C(=O)Nc3ccccc32)cc1	-1.9	50.1*	-9.4	7.8	19.6	-15.1
Cn1cnc([N+](=O)[O-])c1S(=O)(=O)Oc1ccccc1	-5.3	39.9*	-8.2	21.0	8.8	14.3
Cn1ccnc1Sc1cc(NCCCO)c([N+](=O)[O-])c2nonc12	-6.3	37.0*	-7.1	27.2	3.8	-1.7
CC(C)(C)c1cc(C(=O)NCC(=O)OCC(=O)c2cccc([N+](=O)[O-])c2)cc(C(C)(C)C)c1	-3.1	46.3*	-8.8	10.7	37.3*	52.2*
FC(F)(F)c1nc2ccccc2n2c(-c3ccc(Cl)cc3)nnc12	-4.3	30.6*	-6.6	9.3	14.2	4.1
O=C1C(=O)N(Cc2cccs2)c2ccccc21	-0.1	48.4*	-9.4	0.4	16.3	-1.1
O=C(CN1C(=O)C2C3C=CC(C3)C2C1=O)OCC(=O)c1ccc([N+](=O)[O-])cc1 (stereo not drawn)	-2.3	15.1	-2.8	6.5	·	·
CC(=O)OCC1(C)CN(c2ccccc2)NC1=O (stereo not drawn)	-1.4	42.1*	-8.5	3.4	24.6	1.3
O=C(CCc1ccccc1)OCC(=O)c1cccc([N+](=O)[O-])c1	-0.2	54.3*	-11.3	49.5	31.2*	20.2
CCNC(=S)NNc1nnc(-c2ccccc2)c(-c2ccccc2)n1	1.8	49.9*	-10.0	17.4	28.5	7.9
CCN(CC)CCCN(C(=O)c1ccc(Br)cc1)c1nc(-c2ccc(OC)cc2)cs1	2.3	-36.0	6.5	4.5	·	·
Cc1cccc2c1NC(=O)C2=Nc1ccc(Cl)cc1	-4.7	55.1*	-11.0	2.0	44.5*	17.0
Cc1cc(-n2nc3ccccc3n2)c(O)c([N+](=O)[O-])c1	7.0	25.8*	-4.7	4.6	-17.5	19.2
Cc1ccc(C(=O)COC(=O)CN2C(=O)C3C4C=CC(C4)C3C2=O)cc1[N+](=O)[O-] (stereo not drawn)	-3.9	37.5*	-4.7	11.5	-69.7	-14.7
C=CCNC(=S)NCCCCC1NC(=S)N(CC=C)C1=O (stereo not drawn)	0.2	24.7*	-3.4	21.8	7.4	-4.3
CCC(CCCO)CCC[C@H](C)CCC1OCCO1 (stereo partly drawn)	-1.6	-22.0	3.8	-4.0	·	·
CCOC(=O)C(C(=O)Nc1nccs1)C1CCCCC1 (stereo not drawn)	-4.6	11.6	-2.1	16.7	·	·
CCn1nc(NC(=O)C(C)(C)C)c2cc3cccc(C)c3nc21	-0.1	-4.3	0.9	0.2	·	·
SMILES	HTR5A ag	OPRM1-OPRD1 inv	MOR-DOR ag	HTR5A inv ctr	MOR-DOR inv conf	HTR5A inv count
C/C(CC(=O)Nc1ccc(N(C)C)cc1)=N\NC(=O)c1ccncc1	-1.7	11.8	-2.1	4.5	·	·
Cc1ccc(-c2nc3cnccn3c2Nc2ccc3c(c2)OCO3)cc1	2.6	-1.4	0.2	-0.2	·	·
Cc1ccc(S(=O)(=O)Nc2cccc3cccnc23)cc1	-5.9	44.1*	-7.3	11.1	10.8	5.4
Cc1ccc(C2N(C)c3ccccc3-c3nc4ccccc4n32)o1 (stereo not drawn)	-2.3	6.7	-1.3	2.4	·	·
CCC1Nc2ncnc(N3CCN(c4ccccc4)CC3)c2N(Cc2ccc(C)cc2)C1=O (stereo not drawn)	-16.4	50.0*	-10.9	36.1	35.6*	56.0*
O=C(NCc1ccc2c(c1)OCO2)c1nc(S(=O)(=O)Cc2ccccc2F)ncc1Cl	-1.0	32.0*	-6.4	3.7	9.3	-3.1
O=C(CCN1C(=O)C2C3CCC(C3)C2C1=O)OCC(=O)c1ccc(Br)cc1 (stereo not drawn)	2.1	15.7	-2.8	-7.6	·	·
CCOc1ccc(N=C2C(=O)Nc3ccc(C)c(Br)c32)cc1	-4.2	53.4*	-9.6	16.6	83.4*	10.8
O=c1[nH]c2ccc(Cl)cc2c(-c2ccccc2)c1N1CCN(CCO)CC1	1.0	-15.4	2.9	13.5	·	·
Cc1ccc(SCC(=O)OCC(=O)N(CC(C)C)C2CCS(=O)(=O)C2)cc1C (stereo not drawn)	0.6	23.7*	-3.5	-1.5	-24.5	-27.8
Cc1cc(C(=O)N/N=C/c2cc(Br)cc([N+](=O)[O-])c2O)c2ccccc2n1	-3.2	22.0*	-3.9	10.8	-0.9	6.8
CCOc1ccc(C=NC23CN4CN(CN(C4)C2)C3)cc1	1.8	-14.2	2.6	-25.8	·	·
O=C(NCCc1ccncc1)Nc1ccc(Cl)c(Cl)c1	0.1	-11.7	2.4	36.4	·	·
Cc1ccc(C(=O)COC(=O)CCC(=O)NC2CCCCC2)cc1[N+](=O)[O-]	-6.1	47.3*	-9.5	31.5	35.3*	16.5
COc1ccc(N=C2C(=O)N3CCCc4cccc2c43)cc1	4.0	22.2	-4.6	27.1	·	·
Cc1ccc(C(=O)COC(=O)CCS(=O)(=O)c2ccccc2)cc1[N+](=O)[O-]	-6.0	42.1*	-10.9	28.1	-342.8	11.2
Cc1nn(-c2ccccc2)c(N)c1C1(O)C(=O)Nc2ccc([N+](=O)[O-])cc21 (stereo not drawn)	9.7	2.0	-0.4	-27.9	·	·
N#C/C(=C1/C(=O)Nc2ccc(Br)cc21)c1ccccn1	-4.2	49.1*	-10.5	11.5	i	3.9
Cc1cc(NC(=O)CSc2nc3c([nH]c4ccccc43)c(=O)n2-c2ccccc2F)no1	-3.1	34.2*	-6.4	15.2	12.5	14.8
CCc1nc2nc(C)c(NS(=O)(=O)c3ccc(Br)s3)c(=O)n2[nH]1	8.3	-11.8	2.2	-23.5	·	·
Cc1ccnc(NS(=O)(=O)c2ccc(Oc3ccccc3)cc2)c1	7.1	9.4	-1.8	0.3	·	·
CC(=O)Oc1ccc(OC(C)=O)c2c1CC(C)=C(C)C2	-1.8	38.8*	-8.7	6.5	59.5*	13.3
Cc1cc(C)n(-c2ccc(C(=O)NC(C)C)cc2)n1	2.8	13.9	-2.7	2.3	·	·
O=C(c1ccco1)N1CCN(C(=O)c2cc(-c3ccncc3)nc3ccc(Br)cc23)CC1	2.5	1.5	-0.3	-0.3	·	·
